# Counter-ions that a name gives are not always drawn.
# Legend:
# [1] = system: S. cerevisiae SK1 pCDA2-eGFP (USY613), sporulating; assay: CDA2-GFP sporulation assay sensitivity score (z-score vs DMSO controls); higher = stronger inhibition of sporulation, active = hit call of the paper;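 note: active if sensitivity score above 5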
# [2] = system: S. cerevisiae NKY1551 his4x/his4B, sporulating; assay: HIS4 meiotic recombination assay sensitivity score (z-score vs DMSO controls); higher = stronger inhibition of sporulation/recombination, active = hit call of the paper;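 note: active if sensitivity score above 5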
# [3] = system: S. cerevisiae AD1-9 (efflux-pump deficient), vegetative growth in YPD; assay: growth sensitivity score (doubling time z-score vs DMSO controls); higher = slower growth, strongly negative scores also mark growth inhibition (complete suppression), active = hit call of the paper
# How it was run: (§1)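 Optical density of Saccharomyces cerevisiae cultures in microtiter plates was followed every 15 min for 24 hours after seeding at an OD600 of 0.065. Eight solvent-only wells were run per experiment. Growth sensitivity scores were found by subtracting the solvent-only mean from the compound mean and dividing by the solvent-only standard deviation.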
# [4] = system: S. cerevisiae BY4741 (wild-type), vegetative growth in YPD; assay: as above
# How it was run: as §1
SMILES,CDA2-GFP sporulation assay sensitivity score [1],HIS4 meiotic recombination assay sensitivity score [2],growth sensitivity score [3],growth sensitivity score [4]
"CCCc1nc(C)c2c(=O)nc(-c3cc(S(=O)(=O)N4CCN(CC)CC4)ccc3OCC)[nH]n12 [Vardenafil citrate] (stock concentration (mM, diluted 1:100): 7.2)",4.72 (inactive),-0.18 (inactive),0.43 (inactive),-0.19 (inactive)
"CS(=O)(=O)c1ccc(C2=C(c3ccccc3)C(=O)OC2)cc1 [Rofecoxib] (stock concentration (mM, diluted 1:100): 10)",0.79 (inactive),-1.67 (inactive),-0.37 (inactive),0.04 (inactive)
"C[C@@H]1O[C@@H](OC[C@H]2O[C@@H](Oc3c(-c4ccc(O)c(O)c4)oc4cc(O)cc(O)c4c3=O)[C@H](O)[C@@H](O)[C@@H]2O)[C@H](O)[C@H](O)[C@H]1O [Rutin] (stock concentration (mM, diluted 1:100): 10)",-0.59 (inactive),-1.04 (inactive),0.28 (inactive),-2.67
"CCCCN1CCCC1CNC(=O)c1cc(C#N)c2ccccc2c1OC (stereo not given) [Nafadotride] (stock concentration (mM, diluted 1:100): 10)",3.66 (inactive),-0.64 (inactive),-2.8,-0.11 (inactive)
"CNCCCC12CCC(c3ccccc31)c1ccccc12 [Maprotilline hydrochloride] (stock concentration (mM, diluted 1:100): 10)",0.21 (inactive),9.12 (active),86.6 (active),2.3 (active)
"CCC1=C[C@H]2CN(C1)Cc1c([nH]c3ccccc13)[C@@](C(=O)OC)(c1cc3c(cc1OC)N(C)[C@H]1[C@@](O)(C(=O)OC)[C@H](OC(C)=O)[C@]4(CC)C=CCN5CC[C@]31[C@@H]54)C2 [Vinorelbine bitatrate] (stock concentration (mM, diluted 1:100): 7.2)",1.77 (inactive),-0.36 (inactive),-3.29,-1.83 (inactive)
"C[C@]12CC[C@@H]3c4ccc(OS(=O)(=O)O)cc4CC[C@H]3[C@@H]1CCC2=O (stock concentration (mM, diluted 1:100): 10)",4.09 (inactive),1.4 (inactive),0.01 (inactive),-0.87 (inactive)
"CNCC[C@H](Oc1cccc2ccccc12)c1cccs1 [Duloxetine] (stock concentration (mM, diluted 1:100): 10)",1.64 (inactive),-1.33 (inactive),99.6 (active),11 (active)
"C[C@]12C=CC(=O)C=C1CC[C@@H]1[C@@H]2[C@@H](O)C[C@@]2(C)[C@H]1CC[C@]2(O)C(=O)COC(=O)CCC(=O)O (stock concentration (mM, diluted 1:100): 10)",-0.32 (inactive),-0.86 (inactive),-0.63 (inactive),-0.61 (inactive)
"O=C1CC[C@@H](C(=O)N2CSC[C@H]2C(=O)O)N1 [Pidotimod] (stock concentration (mM, diluted 1:100): 10)",0.46 (inactive),-0.31 (inactive),0.59 (inactive),-1.4 (inactive)
"Cc1cc2c(s1)Nc1ccccc1N=C2N1CCN(C)CC1 [Olanzapine] (stock concentration (mM, diluted 1:100): 9.9)",2.56 (inactive),1.61 (inactive),-0.74 (inactive),-0.76 (inactive)
"Cc1cccc(Nc2ccncc2S(=O)(=O)NC(=O)NC(C)C)c1 [Torasemide] (stock concentration (mM, diluted 1:100): 9.9)",-0.45 (inactive),0.74 (inactive),-2.4,-0.66 (inactive)
"COC(=O)CCc1ccc(OCC(O)CNC(C)C)cc1 (stereo not given) [Esmolol hydrochloride] (stock concentration (mM, diluted 1:100): 9)",0.86 (inactive),0.23 (inactive),-2.29,-0.5 (inactive)
"CN1CCN(C2=Nc3cc(F)ccc3Cc3ccccc32)CC1 [Fluperlapine] (stock concentration (mM, diluted 1:100): 10)",17.9 (active),-1.76 (inactive),2.12 (active),0.57 (inactive)
"Cc1cccc(C)c1NC(=O)C(C)N (stereo not given) [Tocainide] (stock concentration (mM, diluted 1:100): 10)",0.62 (inactive),0.7 (inactive),1.11 (inactive),-0.53 (inactive)
"O=C1CN2Cc3c(ccc(Cl)c3Cl)N=C2N1 [Anagrelide hydrochloride] (stock concentration (mM, diluted 1:100): 8.8)",3.77 (inactive),-0.8 (inactive),-1.22 (inactive),-2.21

SMILES,CDA2-GFP sporulation assay sensitivity score [1],HIS4 meiotic recombination assay sensitivity score [2],growth sensitivity score [3],growth sensitivity score [4]
"COC(=O)C1=C(C)NC(C)=C(C(=O)OC2CCCN(Cc3ccccc3)C2)C1c1cccc([N+](=O)[O-])c1 (stereo not given) [Benidipine hydrochloride] (stock concentration (mM, diluted 1:100): 6)",4.32 (inactive),-1.2 (inactive),-3.4,1.95 (inactive)
"C[C@]12CC[C@@H]3c4ccc(O)cc4CC[C@H]3[C@@H]1CC[C@@H]2O [Beta-Estradiol] (stock concentration (mM, diluted 1:100): 10)",0.49 (inactive),-2.13 (inactive),10.3 (active),3.35 (active)
"CC(=O)O[C@H]1C[C@@H]2CC[C@@H]3[C@H](CC[C@@]4(C)[C@H]3C[C@H]([N+]3(C)CCCCC3)[C@@H]4OC(C)=O)[C@@]2(C)C[C@@H]1N1CCCCC1 [Vecuronium bromide] (stock concentration (mM, diluted 1:100): 10)",1.32 (inactive),-1.64 (inactive),-5.36,0.21 (inactive)
"CC(C)c1nc(CN(C)C(=O)N[C@H](C(=O)N[C@@H](Cc2ccccc2)C[C@H](O)[C@H](Cc2ccccc2)NC(=O)OCc2cncs2)C(C)C)cs1 [Ritonavir] (stock concentration (mM, diluted 1:100): 10)",-0.68 (inactive),-1.41 (inactive),8.8 (active),-0.97 (inactive)
"CC(N/C(=N\C#N)Nc1ccncc1)C(C)(C)C (stereo not given) [Pinacidil monohydrate] (stock concentration (mM, diluted 1:100): 10)",1.62 (inactive),-1.38 (inactive),-0.96 (inactive),1.52 (inactive)
"C[C@]12CCC(=O)C=C1CC[C@@H]1[C@@H]2C(=O)C[C@@]2(C)[C@H]1CC[C@]2(O)C(=O)CO [Cortisone] (stock concentration (mM, diluted 1:100): 10)",2.53 (inactive),-0.95 (inactive),0.78 (inactive),-0.57 (inactive)
"O=C1N[C@H](C(=O)O)CS1 [Procysteine] (stock concentration (mM, diluted 1:100): 10)",0.97 (inactive),-0.93 (inactive),-2.4,-0.31 (inactive)
"CN1CCC(=C2c3ccccc3CC(=O)c3sccc32)CC1 [Ketotifen fumarate] (stock concentration (mM, diluted 1:100): 8.9)",4.44 (inactive),2.1 (inactive),-0.77 (inactive),0.49 (inactive)
"O=C1Nc2ccc(Cl)cc2[C@@](C#CC2CC2)(C(F)(F)F)O1 [Efavirenz] (stock concentration (mM, diluted 1:100): 10.1)",-2.28 (inactive),-0.43 (inactive),–,40.5 (active)
"C=CC[C@@H]1/C=C(\C)C[C@H](C)C[C@H](OC)[C@H]2O[C@@](O)(C(=O)C(=O)N3CCCC[C@H]3C(=O)O[C@H](/C(C)=C/[C@@H]3CC[C@@H](O)[C@H](OC)C3)[C@H](C)[C@@H](O)CC1=O)[C@H](C)C[C@@H]2OC [Tacrolimus] (stock concentration (mM, diluted 1:100): 10)",0.75 (inactive),-0.77 (inactive),20.9 (active),12 (active)
"O=C1[C@H](CC[C@H](O)c2ccc(F)cc2)[C@@H](c2ccc(O)cc2)N1c1ccc(F)cc1 [Ezetimibe] (stock concentration (mM, diluted 1:100): 10)",-0.54 (inactive),-0.94 (inactive),–,-0.7 (inactive)
"CN1CC(=O)N2[C@H](c3ccc4c(c3)OCO4)c3[nH]c4ccccc4c3C[C@@H]2C1=O [Tadalafil] (stock concentration (mM, diluted 1:100): 10)",-4.01 (inactive),-0.28 (inactive),-2.54,-1.71 (inactive)
"COC1=C(OC)C(=O)C(CCCCCCCCCCO)=C(C)C1=O [Idebenone] (stock concentration (mM, diluted 1:100): 10.2)",0.12 (inactive),-0.57 (inactive),–,15.6 (active)
"C[C@]12CCC(=O)C=C1CC[C@@H]1[C@@H]2CC[C@@]2(C)[C@H]1CC[C@]2(O)C(=O)CO [Cortodoxone] (stock concentration (mM, diluted 1:100): 10)",5 (inactive),–,6.84 (active),-0.69 (inactive)
"CCCCCNC(=N)N/N=C/c1c[nH]c2ccc(OC)cc12 [Tegaserod maleate] (stock concentration (mM, diluted 1:100): 7.2)",-3.28 (inactive),–,–,–
"Cc1c(C(=O)NN2CCCCC2)nn(-c2ccc(Cl)cc2Cl)c1-c1ccc(I)cc1 (stock concentration (mM, diluted 1:100): 10)",-0.97 (inactive),1.13 (inactive),–,-2.45

# Reference: the supplement of paper PMC3414501
